We go through eight sequences from publication PMC7862700, “An all-to-all approach to the identification of sequence-specific readers for epigenetic DNA modifications on cytosine”.

Holding throughout (test): DAPPL (digital affinity profiling via proximity ligation, sequencing); 10 mM Tris-HCl pH 7.5, 50 mM NaCl, 1 mM DTT, 4% glycerol, room temperature, 30 min; GST-TFs on glutathione beads, 16-mer random dsDNA library, 0.1% formaldehyde crosslink after washing; high values mean tight binding
Common to all, as to details: protein: recombinant; tags: N-terminal GST; dsDNA, one strand shown

The target of one assay is T1, FLI1 (Homo sapiens, UniProt Q01543 1-452).
T1 sequence: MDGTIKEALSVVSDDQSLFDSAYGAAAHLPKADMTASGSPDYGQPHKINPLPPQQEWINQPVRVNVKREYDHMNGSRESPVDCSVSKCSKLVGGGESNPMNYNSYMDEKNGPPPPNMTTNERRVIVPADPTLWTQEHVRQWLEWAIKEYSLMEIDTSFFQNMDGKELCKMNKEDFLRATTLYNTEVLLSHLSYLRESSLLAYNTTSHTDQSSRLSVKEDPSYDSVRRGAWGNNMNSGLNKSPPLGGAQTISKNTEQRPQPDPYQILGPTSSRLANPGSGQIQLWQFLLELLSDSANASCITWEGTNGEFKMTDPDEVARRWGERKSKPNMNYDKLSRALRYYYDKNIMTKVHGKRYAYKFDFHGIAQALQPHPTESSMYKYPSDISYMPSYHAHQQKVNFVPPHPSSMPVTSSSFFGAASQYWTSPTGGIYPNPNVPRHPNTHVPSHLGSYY
In a few lines: (§1)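 Human transcription factors carrying a GST fusion were produced in yeast, bound to glutathione beads, tagged with DNA barcodes and pooled together with a tag-only sample. Each pool was held with 200 nmole of a random double-stranded 16-mer DNA library in Tris/NaCl/DTT/glycerol buffer for 30 min at room temperature, then washed, crosslinked in 0.1% formaldehyde, proximity-ligated with BsaI/T4 ligase (1 h, 37 °C), PCR-amplified and sequenced on an Illumina NextSeq500. Binding signal is the read frequency of each hexamer for a given factor divided by its frequency in the tag-only sample.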

The target of a further assay is T2, ELK1 (Homo sapiens, UniProt P19419 1-428).
T2 sequence: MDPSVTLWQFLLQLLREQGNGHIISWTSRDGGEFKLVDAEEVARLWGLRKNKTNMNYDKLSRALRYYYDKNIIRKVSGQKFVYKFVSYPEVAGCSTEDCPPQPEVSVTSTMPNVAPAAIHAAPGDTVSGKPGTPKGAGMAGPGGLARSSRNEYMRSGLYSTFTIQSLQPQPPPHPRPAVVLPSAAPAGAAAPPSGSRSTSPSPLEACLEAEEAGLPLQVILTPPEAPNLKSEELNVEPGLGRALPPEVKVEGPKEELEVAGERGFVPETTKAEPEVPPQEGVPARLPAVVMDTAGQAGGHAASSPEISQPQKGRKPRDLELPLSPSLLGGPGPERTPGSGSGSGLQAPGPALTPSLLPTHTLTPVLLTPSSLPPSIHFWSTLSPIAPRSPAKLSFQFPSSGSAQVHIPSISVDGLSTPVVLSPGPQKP
In a few lines:
as §1

The target of the next assay is T3, GABPA (Homo sapiens, UniProt Q06546 1-454).
T3 sequence: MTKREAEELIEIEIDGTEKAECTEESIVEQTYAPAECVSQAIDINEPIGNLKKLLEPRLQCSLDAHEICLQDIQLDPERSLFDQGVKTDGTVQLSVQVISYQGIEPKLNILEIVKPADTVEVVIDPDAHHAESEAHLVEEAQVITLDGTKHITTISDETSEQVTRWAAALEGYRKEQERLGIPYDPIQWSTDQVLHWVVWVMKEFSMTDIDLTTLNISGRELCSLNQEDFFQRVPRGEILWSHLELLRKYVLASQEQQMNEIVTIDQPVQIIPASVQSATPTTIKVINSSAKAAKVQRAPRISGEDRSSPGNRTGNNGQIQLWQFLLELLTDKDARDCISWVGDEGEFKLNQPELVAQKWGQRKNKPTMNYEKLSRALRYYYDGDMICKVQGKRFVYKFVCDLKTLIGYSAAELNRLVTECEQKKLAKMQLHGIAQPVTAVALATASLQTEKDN
In a few lines: as §1

The target of a further assay is T4, ERG (Homo sapiens, UniProt P11308 1-479).
T4 sequence: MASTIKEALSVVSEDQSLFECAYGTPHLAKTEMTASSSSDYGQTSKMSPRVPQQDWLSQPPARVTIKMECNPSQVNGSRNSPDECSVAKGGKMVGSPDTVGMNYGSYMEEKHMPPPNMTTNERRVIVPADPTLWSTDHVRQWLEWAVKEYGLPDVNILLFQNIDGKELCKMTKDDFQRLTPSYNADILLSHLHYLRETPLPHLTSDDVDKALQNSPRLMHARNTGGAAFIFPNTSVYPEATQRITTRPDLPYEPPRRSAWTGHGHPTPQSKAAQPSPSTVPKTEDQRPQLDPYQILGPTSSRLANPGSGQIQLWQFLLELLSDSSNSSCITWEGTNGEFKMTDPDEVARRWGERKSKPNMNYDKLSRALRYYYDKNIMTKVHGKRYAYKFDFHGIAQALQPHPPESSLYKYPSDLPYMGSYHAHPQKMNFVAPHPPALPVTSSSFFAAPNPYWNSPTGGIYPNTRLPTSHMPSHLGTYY
A digest of the protocol: as §1

A further assay deals with ELF1 (Homo sapiens, UniProt P32519 1-619). In a few lines:
as §1

The target in another assay is T5, EHF (Homo sapiens, UniProt Q9NZC4 1-300).
T5 sequence: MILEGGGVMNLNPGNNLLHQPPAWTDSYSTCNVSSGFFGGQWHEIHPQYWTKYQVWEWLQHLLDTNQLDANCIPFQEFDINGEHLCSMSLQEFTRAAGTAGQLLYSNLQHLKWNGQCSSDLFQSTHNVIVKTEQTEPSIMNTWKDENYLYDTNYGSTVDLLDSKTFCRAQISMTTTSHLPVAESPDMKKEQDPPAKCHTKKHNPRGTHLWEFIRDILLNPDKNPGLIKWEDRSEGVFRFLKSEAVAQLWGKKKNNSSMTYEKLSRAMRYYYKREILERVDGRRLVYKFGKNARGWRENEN
In a few lines: as §1

A further assay has as its target SPI1 (Homo sapiens, UniProt P17947 1-270). In a few lines: as §1
The next assay has as its target SPIB (Homo sapiens, UniProt Q01892 1-262). In a few lines: as §1
In a further assay the target is T6, ELK3 (Homo sapiens, UniProt P41970 1-407).
T6 sequence: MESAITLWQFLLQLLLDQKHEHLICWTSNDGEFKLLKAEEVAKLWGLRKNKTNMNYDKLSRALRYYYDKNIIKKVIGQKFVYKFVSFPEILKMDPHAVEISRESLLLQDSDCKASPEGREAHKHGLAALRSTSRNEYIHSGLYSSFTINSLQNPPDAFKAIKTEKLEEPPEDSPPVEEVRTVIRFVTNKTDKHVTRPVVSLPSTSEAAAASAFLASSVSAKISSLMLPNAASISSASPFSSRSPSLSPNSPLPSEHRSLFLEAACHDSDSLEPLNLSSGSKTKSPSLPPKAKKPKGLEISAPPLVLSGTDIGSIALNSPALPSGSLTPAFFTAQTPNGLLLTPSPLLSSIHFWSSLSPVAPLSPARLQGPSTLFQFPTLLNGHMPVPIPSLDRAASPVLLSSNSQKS
In a few lines:
as §1

Sequence of SPIB (Q01892 whole entry): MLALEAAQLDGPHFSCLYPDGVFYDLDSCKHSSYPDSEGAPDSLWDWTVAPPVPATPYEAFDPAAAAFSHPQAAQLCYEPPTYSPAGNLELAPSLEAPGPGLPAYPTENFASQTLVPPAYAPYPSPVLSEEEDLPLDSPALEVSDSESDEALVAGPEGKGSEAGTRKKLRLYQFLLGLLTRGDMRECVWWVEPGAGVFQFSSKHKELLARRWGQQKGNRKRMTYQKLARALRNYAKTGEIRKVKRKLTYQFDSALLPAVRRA
Sequence of ELF1 (P32519 whole entry): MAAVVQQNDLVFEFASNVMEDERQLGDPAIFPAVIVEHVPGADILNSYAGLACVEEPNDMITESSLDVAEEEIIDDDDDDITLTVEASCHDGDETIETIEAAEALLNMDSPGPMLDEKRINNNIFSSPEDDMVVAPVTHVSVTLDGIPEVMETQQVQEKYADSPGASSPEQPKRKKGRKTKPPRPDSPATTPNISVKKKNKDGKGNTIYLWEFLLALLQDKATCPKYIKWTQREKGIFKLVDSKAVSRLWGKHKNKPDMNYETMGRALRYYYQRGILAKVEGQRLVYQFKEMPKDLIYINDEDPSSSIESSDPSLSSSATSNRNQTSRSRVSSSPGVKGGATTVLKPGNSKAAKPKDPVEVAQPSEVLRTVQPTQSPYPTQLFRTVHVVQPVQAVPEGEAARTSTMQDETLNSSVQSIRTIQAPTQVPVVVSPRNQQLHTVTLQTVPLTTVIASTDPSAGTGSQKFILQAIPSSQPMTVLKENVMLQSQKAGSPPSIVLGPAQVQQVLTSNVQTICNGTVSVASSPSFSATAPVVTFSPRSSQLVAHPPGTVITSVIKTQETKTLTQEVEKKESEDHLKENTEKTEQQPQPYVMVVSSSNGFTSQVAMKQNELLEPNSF

For the sequence TTATCG, the binding signal with FLI1 is 1.17 fold enrichment (6-mer frequency, TF over GST control); in the assay with ELK1, 1.28 fold enrichment (6-mer frequency, TF over GST control); with GABPA, 1.3 fold enrichment (6-mer frequency, TF over GST control); in the assay with ERG it was 1.3 fold enrichment (6-mer frequency, TF over GST control); in the assay with ELF1, 1.25 fold enrichment (6-mer frequency, TF over GST control); with EHF, 1.25 fold enrichment (6-mer frequency, TF over GST control). Besides, the binding signal with SPI1 is 1.15 fold enrichment (6-mer frequency, TF over GST control); with SPIB, 1.13 fold enrichment (6-mer frequency, TF over GST control); in the assay with ELK3 it was 1.17 fold enrichment (6-mer frequency, TF over GST control).

Consider TTGACT, for which the binding signal is 1.19 fold enrichment (6-mer frequency, TF over GST control) with FLI1; 1.19 fold enrichment (6-mer frequency, TF over GST control) in the assay with ELK1; 1.15 fold enrichment (6-mer frequency, TF over GST control) with GABPA; 1.18 fold enrichment (6-mer frequency, TF over GST control) with ERG; 1.15 fold enrichment (6-mer frequency, TF over GST control) with ELF1; 1.06 fold enrichment (6-mer frequency, TF over GST control) in the assay with EHF. Also, the binding signal with SPI1 is 1.19 fold enrichment (6-mer frequency, TF over GST control); with SPIB, 1.18 fold enrichment (6-mer frequency, TF over GST control); with ELK3 it was 1.03 fold enrichment (6-mer frequency, TF over GST control).

For the sequence ATAGTA, the binding signal was 1.12 fold enrichment (6-mer frequency, TF over GST control) with FLI1; 1.18 fold enrichment (6-mer frequency, TF over GST control) in the assay with ELK1; 1.19 fold enrichment (6-mer frequency, TF over GST control) with GABPA; 1.15 fold enrichment (6-mer frequency, TF over GST control) with ERG; 1.19 fold enrichment (6-mer frequency, TF over GST control) in the assay with ELF1; 1.22 fold enrichment (6-mer frequency, TF over GST control) in the assay with EHF. Further, the binding signal with SPI1 is 1.06 fold enrichment (6-mer frequency, TF over GST control); in the assay with SPIB, 1.13 fold enrichment (6-mer frequency, TF over GST control); in the assay with ELK3, 1.12 fold enrichment (6-mer frequency, TF over GST control).

CTCGCA: the binding signal with FLI1 is 1.34 fold enrichment (6-mer frequency, TF over GST control); with ELK1, 1.25 fold enrichment (6-mer frequency, TF over GST control); with GABPA, 1.29 fold enrichment (6-mer frequency, TF over GST control); with ERG, 1.29 fold enrichment (6-mer frequency, TF over GST control); in the assay with ELF1, 1.27 fold enrichment (6-mer frequency, TF over GST control); with EHF, 1.3 fold enrichment (6-mer frequency, TF over GST control). The binding signal in the assay with SPI1 is 1.27 fold enrichment (6-mer frequency, TF over GST control); in the assay with SPIB, 1.22 fold enrichment (6-mer frequency, TF over GST control); with ELK3, 1.17 fold enrichment (6-mer frequency, TF over GST control).

For CAAAAC, the binding signal was 1.19 fold enrichment (6-mer frequency, TF over GST control) with FLI1; 1.27 fold enrichment (6-mer frequency, TF over GST control) with ELK1; 1.3 fold enrichment (6-mer frequency, TF over GST control) in the assay with GABPA; 1.23 fold enrichment (6-mer frequency, TF over GST control) with ERG; 1.28 fold enrichment (6-mer frequency, TF over GST control) with ELF1; 1.26 fold enrichment (6-mer frequency, TF over GST control) with EHF. Besides, the binding signal is 1.38 fold enrichment (6-mer frequency, TF over GST control) with SPI1; 1.23 fold enrichment (6-mer frequency, TF over GST control) with SPIB; 1.21 fold enrichment (6-mer frequency, TF over GST control) with ELK3.

For GCCTCG, the binding signal with FLI1 was 1.41 fold enrichment (6-mer frequency, TF over GST control); with ELK1, 1.26 fold enrichment (6-mer frequency, TF over GST control); in the assay with GABPA, 1.34 fold enrichment (6-mer frequency, TF over GST control); in the assay with ERG it was 1.45 fold enrichment (6-mer frequency, TF over GST control); in the assay with ELF1 it was 1.42 fold enrichment (6-mer frequency, TF over GST control); with EHF, 1.3 fold enrichment (6-mer frequency, TF over GST control). Moreover, the binding signal is 1.21 fold enrichment (6-mer frequency, TF over GST control) with SPI1; 1.19 fold enrichment (6-mer frequency, TF over GST control) with SPIB; 1.26 fold enrichment (6-mer frequency, TF over GST control) with ELK3.

Take CTCAAT: the binding signal with FLI1 is 1.28 fold enrichment (6-mer frequency, TF over GST control); with ELK1, 1.2 fold enrichment (6-mer frequency, TF over GST control); in the assay with GABPA it was 1.28 fold enrichment (6-mer frequency, TF over GST control); in the assay with ERG it was 1.27 fold enrichment (6-mer frequency, TF over GST control); with ELF1, 1.23 fold enrichment (6-mer frequency, TF over GST control); with EHF, 1.25 fold enrichment (6-mer frequency, TF over GST control). The binding signal is 1.33 fold enrichment (6-mer frequency, TF over GST control) in the assay with SPI1; 1.36 fold enrichment (6-mer frequency, TF over GST control) with SPIB; 1.34 fold enrichment (6-mer frequency, TF over GST control) with ELK3.

Turning to TGTGCT, the binding signal with FLI1 was 1.13 fold enrichment (6-mer frequency, TF over GST control); in the assay with ELK1, 1.23 fold enrichment (6-mer frequency, TF over GST control); in the assay with GABPA, 1.24 fold enrichment (6-mer frequency, TF over GST control); with ERG, 1.23 fold enrichment (6-mer frequency, TF over GST control); in the assay with ELF1 it was 1.2 fold enrichment (6-mer frequency, TF over GST control); in the assay with EHF it was 1.11 fold enrichment (6-mer frequency, TF over GST control). For the same sequence, the binding signal in the assay with SPI1 was 1.24 fold enrichment (6-mer frequency, TF over GST control); in the assay with SPIB it was 1.14 fold enrichment (6-mer frequency, TF over GST control); with ELK3 it was 1.16 fold enrichment (6-mer frequency, TF over GST control).
